Laboratory results reported in the supplement of paper PMC11732987, “Enantioselective OTUD7B fragment discovery through chemoproteomics screening and high-throughput optimisation” (Communications Chemistry, 2025).

Experiments:
Test in all cases: log2 ratio of Biotin-Ahx-Ub-VS probe labelling (fragment/DMSO); higher = less target engagement (more negative = stronger competition), active = hit call of the paper (q ≤ 0.05, log2 ratio ≤ -1)
Conditions in all cases: compound concentration: 200 uM; treatment time: 3 h
USP34 = USP34 (UniProt Q70CQ2)
How it was run: (§1)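 HEK293T lysate, 495 µg per sample in Tris/CHAPS/IGEPAL buffer with protease inhibitors, was treated in triplicate with fragment at 200 µM or vehicle for 3 h and then with Biotin-Ahx-Ub-VS at 0.5 µM final for 1 h. Labelled DUBs were NeutrAvidin-enriched, digested with LysC and trypsin, and run by diaPASEF LC-MS/MS. Spectronaut label-free quantities were global-median-normalised, and values are average log2 fragment/vehicle ratios by unpaired t-test on proteins with ≥2 unique peptides.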

USP36 = target: T1, USP36 (UniProt Q9P275)
T1 sequence (whole entry): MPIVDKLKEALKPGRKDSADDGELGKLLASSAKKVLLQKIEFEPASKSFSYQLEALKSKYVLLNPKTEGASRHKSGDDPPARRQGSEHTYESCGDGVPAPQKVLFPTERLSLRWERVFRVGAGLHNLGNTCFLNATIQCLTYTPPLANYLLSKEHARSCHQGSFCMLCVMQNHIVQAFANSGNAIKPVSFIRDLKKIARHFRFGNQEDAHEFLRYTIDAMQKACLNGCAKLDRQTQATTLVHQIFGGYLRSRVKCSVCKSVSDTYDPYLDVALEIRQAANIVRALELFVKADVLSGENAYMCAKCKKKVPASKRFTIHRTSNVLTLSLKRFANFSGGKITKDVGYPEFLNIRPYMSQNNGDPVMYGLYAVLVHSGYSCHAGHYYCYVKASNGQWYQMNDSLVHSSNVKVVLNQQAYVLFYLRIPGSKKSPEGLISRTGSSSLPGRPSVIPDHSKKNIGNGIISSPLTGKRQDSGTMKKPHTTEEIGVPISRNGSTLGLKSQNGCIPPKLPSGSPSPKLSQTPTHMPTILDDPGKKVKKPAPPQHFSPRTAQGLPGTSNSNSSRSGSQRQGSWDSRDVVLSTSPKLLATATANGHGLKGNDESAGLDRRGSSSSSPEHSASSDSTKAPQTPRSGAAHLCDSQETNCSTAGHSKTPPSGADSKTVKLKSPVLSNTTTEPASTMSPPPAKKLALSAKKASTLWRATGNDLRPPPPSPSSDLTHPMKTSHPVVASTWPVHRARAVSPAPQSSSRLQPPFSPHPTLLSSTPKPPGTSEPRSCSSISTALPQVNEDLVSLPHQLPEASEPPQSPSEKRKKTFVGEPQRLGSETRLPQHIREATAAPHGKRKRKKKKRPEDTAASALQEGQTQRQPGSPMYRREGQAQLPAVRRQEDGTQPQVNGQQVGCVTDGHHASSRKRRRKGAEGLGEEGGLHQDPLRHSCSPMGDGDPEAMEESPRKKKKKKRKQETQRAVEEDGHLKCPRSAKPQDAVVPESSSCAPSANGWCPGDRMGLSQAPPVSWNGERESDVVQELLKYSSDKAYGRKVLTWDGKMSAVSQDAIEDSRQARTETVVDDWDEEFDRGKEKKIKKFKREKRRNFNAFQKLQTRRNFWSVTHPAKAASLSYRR
How it was run: as §1

USP38 = target: T2, USP38 (UniProt Q8NB14)
T2 sequence (whole entry): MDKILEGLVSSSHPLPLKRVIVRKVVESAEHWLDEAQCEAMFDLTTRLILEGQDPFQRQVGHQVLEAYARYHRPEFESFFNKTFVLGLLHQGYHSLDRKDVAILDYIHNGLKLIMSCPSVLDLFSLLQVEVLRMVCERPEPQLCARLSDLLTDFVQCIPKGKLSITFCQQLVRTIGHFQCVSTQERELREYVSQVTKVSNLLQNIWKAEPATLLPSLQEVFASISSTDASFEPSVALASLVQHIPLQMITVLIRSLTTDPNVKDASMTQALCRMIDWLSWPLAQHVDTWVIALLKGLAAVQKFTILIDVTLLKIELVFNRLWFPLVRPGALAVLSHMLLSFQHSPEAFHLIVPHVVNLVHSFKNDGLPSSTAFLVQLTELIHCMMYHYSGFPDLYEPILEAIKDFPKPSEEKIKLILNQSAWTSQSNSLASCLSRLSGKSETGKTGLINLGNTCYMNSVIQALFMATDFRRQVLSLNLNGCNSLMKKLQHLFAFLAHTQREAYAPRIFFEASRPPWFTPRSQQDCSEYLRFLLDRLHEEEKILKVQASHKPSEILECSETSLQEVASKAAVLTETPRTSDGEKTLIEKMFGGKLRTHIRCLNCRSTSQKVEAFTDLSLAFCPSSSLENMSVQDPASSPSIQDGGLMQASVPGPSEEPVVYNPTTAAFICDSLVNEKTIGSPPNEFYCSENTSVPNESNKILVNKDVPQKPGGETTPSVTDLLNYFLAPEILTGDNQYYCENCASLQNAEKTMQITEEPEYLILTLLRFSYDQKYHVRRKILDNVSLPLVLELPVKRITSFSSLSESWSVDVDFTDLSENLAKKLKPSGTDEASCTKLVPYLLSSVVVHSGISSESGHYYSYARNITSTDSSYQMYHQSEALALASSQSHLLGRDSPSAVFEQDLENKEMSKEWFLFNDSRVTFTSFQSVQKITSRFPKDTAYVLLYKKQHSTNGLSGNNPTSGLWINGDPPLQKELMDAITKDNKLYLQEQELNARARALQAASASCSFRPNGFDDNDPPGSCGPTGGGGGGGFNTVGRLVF
How it was run: as §1

USP39 = target: T3, USP39 (UniProt Q53GS9)
T3 sequence (whole entry): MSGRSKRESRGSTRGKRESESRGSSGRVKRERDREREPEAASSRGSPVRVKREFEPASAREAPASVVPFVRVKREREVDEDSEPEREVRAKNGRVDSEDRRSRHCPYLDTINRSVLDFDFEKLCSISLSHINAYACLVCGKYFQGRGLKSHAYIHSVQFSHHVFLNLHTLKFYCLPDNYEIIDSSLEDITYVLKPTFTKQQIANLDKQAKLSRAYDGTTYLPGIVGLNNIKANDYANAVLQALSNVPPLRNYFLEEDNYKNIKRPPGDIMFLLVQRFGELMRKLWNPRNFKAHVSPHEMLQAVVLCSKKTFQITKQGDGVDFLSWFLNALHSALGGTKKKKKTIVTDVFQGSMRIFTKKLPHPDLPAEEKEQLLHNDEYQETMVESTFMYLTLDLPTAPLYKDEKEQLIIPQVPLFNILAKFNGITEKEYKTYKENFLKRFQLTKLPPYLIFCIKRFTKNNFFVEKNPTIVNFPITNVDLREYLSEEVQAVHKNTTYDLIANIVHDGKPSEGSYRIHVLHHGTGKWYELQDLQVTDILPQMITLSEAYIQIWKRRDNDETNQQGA
How it was run: as §1

USP4 = target: T4, USP4 (UniProt Q13107)
T4 sequence (whole entry): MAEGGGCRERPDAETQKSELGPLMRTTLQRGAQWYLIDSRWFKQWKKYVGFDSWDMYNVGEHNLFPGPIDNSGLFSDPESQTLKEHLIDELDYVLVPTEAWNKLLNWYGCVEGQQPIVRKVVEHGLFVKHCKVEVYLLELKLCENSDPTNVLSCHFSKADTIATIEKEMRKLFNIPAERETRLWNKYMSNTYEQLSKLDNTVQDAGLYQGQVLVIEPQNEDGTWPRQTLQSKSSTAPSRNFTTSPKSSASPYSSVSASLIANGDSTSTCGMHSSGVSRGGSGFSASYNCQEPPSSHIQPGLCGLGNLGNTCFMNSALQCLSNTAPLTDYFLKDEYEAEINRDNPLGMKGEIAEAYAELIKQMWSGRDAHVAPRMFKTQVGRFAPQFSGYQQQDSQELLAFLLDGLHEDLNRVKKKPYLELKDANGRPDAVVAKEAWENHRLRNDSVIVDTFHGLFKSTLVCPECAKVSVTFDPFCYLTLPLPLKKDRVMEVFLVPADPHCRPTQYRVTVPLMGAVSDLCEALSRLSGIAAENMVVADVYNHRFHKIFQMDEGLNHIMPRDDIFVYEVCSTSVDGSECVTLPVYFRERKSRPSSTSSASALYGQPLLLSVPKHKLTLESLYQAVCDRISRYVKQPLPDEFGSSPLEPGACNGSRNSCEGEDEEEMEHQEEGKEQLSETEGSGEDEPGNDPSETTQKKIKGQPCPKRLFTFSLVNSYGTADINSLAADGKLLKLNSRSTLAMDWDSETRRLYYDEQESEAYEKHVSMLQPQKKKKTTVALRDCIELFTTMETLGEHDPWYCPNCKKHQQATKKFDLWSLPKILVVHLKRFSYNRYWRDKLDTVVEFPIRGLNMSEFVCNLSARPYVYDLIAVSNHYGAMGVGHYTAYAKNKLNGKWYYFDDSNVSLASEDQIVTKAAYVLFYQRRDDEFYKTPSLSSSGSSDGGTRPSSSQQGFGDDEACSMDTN
How it was run: as §1

Measured: log2 ratio of Biotin-Ahx-Ub-VS probe labelling

Sequence of USP34 (Q70CQ2 whole entry, the tested form may be a part): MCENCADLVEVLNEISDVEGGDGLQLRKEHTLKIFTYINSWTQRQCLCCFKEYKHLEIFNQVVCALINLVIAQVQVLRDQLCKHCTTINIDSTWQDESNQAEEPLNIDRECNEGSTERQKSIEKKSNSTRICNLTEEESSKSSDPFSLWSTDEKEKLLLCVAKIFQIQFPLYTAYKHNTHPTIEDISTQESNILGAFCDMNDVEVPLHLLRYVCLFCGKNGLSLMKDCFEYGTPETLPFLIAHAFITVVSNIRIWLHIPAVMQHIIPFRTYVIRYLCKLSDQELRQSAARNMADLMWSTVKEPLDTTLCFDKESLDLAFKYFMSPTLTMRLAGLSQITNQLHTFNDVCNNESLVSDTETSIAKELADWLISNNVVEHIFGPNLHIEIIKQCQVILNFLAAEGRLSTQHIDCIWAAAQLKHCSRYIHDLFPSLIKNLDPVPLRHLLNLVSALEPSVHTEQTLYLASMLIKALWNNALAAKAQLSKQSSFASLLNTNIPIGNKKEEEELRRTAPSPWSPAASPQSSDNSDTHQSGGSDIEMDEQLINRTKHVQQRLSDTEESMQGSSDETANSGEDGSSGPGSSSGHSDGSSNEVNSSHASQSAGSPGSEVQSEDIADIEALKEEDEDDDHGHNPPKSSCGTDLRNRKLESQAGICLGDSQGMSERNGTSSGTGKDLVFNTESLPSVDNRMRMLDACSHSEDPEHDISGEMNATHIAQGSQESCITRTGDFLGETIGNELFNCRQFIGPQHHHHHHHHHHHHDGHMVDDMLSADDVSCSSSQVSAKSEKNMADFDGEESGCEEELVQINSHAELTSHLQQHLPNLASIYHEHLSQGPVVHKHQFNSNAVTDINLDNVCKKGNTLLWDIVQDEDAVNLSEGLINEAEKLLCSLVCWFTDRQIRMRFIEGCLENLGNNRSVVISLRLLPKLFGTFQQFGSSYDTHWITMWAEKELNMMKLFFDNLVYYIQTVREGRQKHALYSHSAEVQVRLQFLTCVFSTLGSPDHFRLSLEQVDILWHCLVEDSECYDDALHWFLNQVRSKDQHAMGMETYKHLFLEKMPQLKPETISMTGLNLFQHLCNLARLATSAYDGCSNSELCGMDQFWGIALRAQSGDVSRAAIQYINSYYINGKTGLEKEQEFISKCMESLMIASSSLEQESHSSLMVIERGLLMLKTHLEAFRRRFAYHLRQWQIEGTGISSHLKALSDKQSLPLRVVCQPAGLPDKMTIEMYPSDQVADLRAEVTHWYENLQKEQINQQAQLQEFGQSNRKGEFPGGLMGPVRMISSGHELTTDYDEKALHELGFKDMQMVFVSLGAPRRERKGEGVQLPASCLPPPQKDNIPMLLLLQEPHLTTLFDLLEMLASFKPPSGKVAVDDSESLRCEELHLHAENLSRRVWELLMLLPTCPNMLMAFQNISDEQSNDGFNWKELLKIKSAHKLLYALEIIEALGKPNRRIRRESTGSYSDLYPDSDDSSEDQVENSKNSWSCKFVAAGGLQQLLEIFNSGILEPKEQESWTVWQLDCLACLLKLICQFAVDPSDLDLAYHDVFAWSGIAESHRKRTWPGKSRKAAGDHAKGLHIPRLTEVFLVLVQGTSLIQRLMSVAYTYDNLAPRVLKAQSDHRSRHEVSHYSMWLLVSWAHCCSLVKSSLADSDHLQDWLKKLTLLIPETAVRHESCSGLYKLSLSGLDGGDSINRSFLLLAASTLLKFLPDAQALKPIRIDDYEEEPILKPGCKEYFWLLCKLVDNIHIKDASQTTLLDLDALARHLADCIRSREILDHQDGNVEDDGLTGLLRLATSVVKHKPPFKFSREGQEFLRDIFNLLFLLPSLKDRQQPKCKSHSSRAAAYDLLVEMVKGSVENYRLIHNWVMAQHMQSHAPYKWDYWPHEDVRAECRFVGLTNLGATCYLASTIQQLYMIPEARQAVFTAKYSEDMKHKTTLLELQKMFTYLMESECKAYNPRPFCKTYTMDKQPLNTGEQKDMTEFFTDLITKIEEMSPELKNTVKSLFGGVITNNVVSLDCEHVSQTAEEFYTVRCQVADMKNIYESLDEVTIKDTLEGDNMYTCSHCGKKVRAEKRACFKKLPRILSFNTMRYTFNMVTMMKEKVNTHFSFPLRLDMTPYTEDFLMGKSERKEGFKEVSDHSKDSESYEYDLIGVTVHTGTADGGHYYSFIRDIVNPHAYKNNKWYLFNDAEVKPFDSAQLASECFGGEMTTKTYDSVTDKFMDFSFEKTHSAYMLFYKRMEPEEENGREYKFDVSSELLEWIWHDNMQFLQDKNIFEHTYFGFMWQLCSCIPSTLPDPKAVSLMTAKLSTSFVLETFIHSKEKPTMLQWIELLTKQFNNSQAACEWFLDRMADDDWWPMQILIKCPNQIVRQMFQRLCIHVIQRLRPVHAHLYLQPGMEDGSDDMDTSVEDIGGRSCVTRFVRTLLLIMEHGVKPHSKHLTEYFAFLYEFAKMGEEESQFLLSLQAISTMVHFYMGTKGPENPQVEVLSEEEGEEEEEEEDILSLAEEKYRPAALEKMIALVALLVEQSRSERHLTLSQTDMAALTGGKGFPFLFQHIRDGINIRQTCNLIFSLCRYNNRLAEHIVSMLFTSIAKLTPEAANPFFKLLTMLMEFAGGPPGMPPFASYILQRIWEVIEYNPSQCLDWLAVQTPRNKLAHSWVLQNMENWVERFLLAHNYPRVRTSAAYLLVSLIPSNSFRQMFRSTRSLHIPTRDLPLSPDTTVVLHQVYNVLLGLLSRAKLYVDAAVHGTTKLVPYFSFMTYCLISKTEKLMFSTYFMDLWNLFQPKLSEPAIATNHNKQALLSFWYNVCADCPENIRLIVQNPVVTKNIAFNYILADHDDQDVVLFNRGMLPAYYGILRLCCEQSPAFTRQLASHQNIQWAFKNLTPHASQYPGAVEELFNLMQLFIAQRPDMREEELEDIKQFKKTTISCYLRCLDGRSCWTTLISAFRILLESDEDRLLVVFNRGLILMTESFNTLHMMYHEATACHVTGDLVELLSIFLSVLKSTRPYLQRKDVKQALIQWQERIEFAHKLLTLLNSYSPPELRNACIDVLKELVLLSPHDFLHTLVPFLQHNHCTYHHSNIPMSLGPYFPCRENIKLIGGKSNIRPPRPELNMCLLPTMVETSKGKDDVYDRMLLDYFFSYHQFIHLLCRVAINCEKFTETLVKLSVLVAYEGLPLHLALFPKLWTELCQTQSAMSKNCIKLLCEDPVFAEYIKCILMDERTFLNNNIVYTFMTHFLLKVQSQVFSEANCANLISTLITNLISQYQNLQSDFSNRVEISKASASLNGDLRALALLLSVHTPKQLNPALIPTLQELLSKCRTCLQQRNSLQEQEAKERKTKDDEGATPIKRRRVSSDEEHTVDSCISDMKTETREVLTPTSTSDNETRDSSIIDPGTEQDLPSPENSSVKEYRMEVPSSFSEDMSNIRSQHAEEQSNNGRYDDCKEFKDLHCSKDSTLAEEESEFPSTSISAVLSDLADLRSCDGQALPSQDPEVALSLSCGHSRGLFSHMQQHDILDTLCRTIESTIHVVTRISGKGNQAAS

O=C(CCl)N1CCC(S(=O)(=O)c2ccc(F)cc2)CC1
inactive: USP34 -0.128 | USP36 -0.00998 | USP38 -0.00588 | USP39 0.031 | USP4 -0.218
